15 compounds from PubChem BioAssay (NCATS) can be followed below.

In assay [1] the target is Lysosomal acid glucosylceramidase (Homo sapiens) (UniProt P04062). In words: Glucocerebrosidase-p2 (AID 348; in the data active means potency below about 10 µM; further: potency means the concentration at half of the fitted maximal effect). The settings on record: purified GBA, blue fluorogenic substrate, 40 min. In short, it runs like this: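 Normal human glucocerebrosidase (0.2 nM) with blue fluorogenic substrate (80 uM final) in citrate/phosphate pH 5.9 with 10mM sodium taurocholate, 0.01% tween-20; 40 min RT, NaOH/glycine stop; fluorescence Ex 365/Em 440; AC50 from a titration from 0.6 nM upwards.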

The nature of assay [2]: AP1 Signaling Pathway (AID 357).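 Further: ME-180 reporter cells stimulated with EGF at its EC50 level; on the % scale 0 is the no-effect control and ±100 the full control effect.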 The conditions noted are these: ME-180 AP-1-bla reporter, EGF-induced, beta-lactamase ratio, 5 h; at 7.69 µM (top of the series) unless noted. The method, boiled down: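 AP-1-bla ME-180 cells, Opti-MEM + 0.5% dialyzed FBS, plated overnight 37 °C. Cpd titration + EC50 EGF, 5 h 37 °C. CCF4 2.5 h RT; ex 405, em 460/530 ratio → %activity, AC50.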

The target in assay [3] is Cytochrome P450 1A2 (Homo sapiens) (UniProt P05177). In words: p450-cyp1a2 (AID 410; calls by dose curve; further: potency means the concentration at half of the fitted maximal effect). The conditions noted are these: recombinant CYP1A2, luciferin-ME demethylation, luminescence; series mostly up to 11.4 µM. The method, boiled down: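 20nM CYP1A2, 100uM Luciferin-ME (=Km), 100mM KPO4; cpd 10 min RT; +NADPH regen, 60 min RT; stop/detect 20 min; luminescence. Normalized to furafylline 57 uM = full inhibition.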

Assay [4] can be described thus: NFAT Signaling Pathway (AID 444).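 Further: carbachol stimulus at about its EC50 of 1 µM final; on the % scale 0 is the no-effect control and ±100 the full control effect.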 The settings on record: Jurkat NFAT-bla M1, carbachol, beta-lactamase ratio, 5 h; at 7.69 µM (top of the series) unless noted. In short, it runs like this:
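Read-out: CCF4 FRET ratio (460 nm/530 nm) after 1 h RT dye loading, used for %activity and AC50 from titration series. Cells: Jurkat NFAT-β-lactamase/M1 line, treated with compound plus 1 uM carbachol for 5 h, 37 °C.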

Assay [5] can be described thus: Stat Signaling Pathway (AID 446).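 Further: ME-180 cervical cancer cells given 40 pM IL-6 alongside compound; SIE-controlled beta-lactamase reporter measured as 460/530 nm FRET emission ratio; on the % scale 0 is the no-effect control and ±100 the full control effect.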 The settings on record: ME-180 (cervical carcinoma) SIE beta-lactamase reporter, IL-6 stimulated, 5 h; at 7.69 µM (top of the series) unless noted. The method, boiled down: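 FRET read-out (405 nm excitation, 460/530 nm emission) of a beta-lactamase reporter under a STAT-inducible element in ME-180 cervical carcinoma cells. Cells with compound receive 40 pM IL-6 for 5 h. Values are normalised to AC90 stimulation and AC90 JAK-inhibitor controls.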

The target in assay [6] is Glucocorticoid receptor (Homo sapiens) (UniProt P04150). In words: GR-GFP Redistribution (AID 450;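 active means compounds whose dose series gives a full or clear partial fitted curve of increased nuclear translocation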; further: potency means the concentration at half of the fitted maximal effect). The conditions noted are these: U2OS GR-GFP nuclear translocation, laser cytometry, 2 h.
Assay [7] shares this target. In words: GR-EFC Redistribution (AID 451; calls by dose curve; further: potency means the concentration at half of the fitted maximal effect). The conditions noted are these: CHO-K1 GR-EFC translocation, beta-gal luminescence, 2 h. In short, it runs like this: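 Translocation of GR-ED fusion to nuclear EA restores b-gal, read by luminescence after 1 h room-temperature detection. Engineered CHO-K1 biosensor cells, 1,000/well, exposed 2 h at 37 C to titrations up to 46 uM final.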

The target in assay [8] is Mitogen-activated protein kinase 10 (Mus musculus) (UniProt Q61831). In words: JNK3 AlphaScreen Assay (AID 530).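 Further: kinase came from lysate of stimulated human HepG2 cells; signal reports phosphorylation of biotinylated GST-cJun 1-79 at Ser73 with 10 µM ATP; on the % scale 0 is the no-effect control and ±100 the full control effect.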 The settings on record: JNK3 lysate, c-Jun phosphorylation; series mostly up to 11.4 µM. The method, boiled down: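 Kinase buffer: 20 mM Tris-HCl pH 7.6, 10 mM MgCl2, 1 mM DTT, 0.1 mM Na3VO4, 0.01% Tween-20; ATP 10 uM. Substrate biotin-GST-cJun(1-79), enzyme from activated HepG2 lysates. Detection by Ser73 phospho-antibody AlphaScreen.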

Assay [9] addresses 3',5'-cyclic-AMP phosphodiesterase 4B (Homo sapiens) (UniProt Q07343). In words: qHTS Assay for Inhibitors of PDE-IV (AID 607; active means well fitted activation curve with a large enough effect in the main read-out, with a control signal flat, not every such curve was filed as active; further: % of control where 0% means no effect). The conditions noted are these: HEK293 ACTOne CNG channel cells, membrane potential fluorescence; series mostly up to 22.9 µM. The method, boiled down: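 Cell-based read-out of cAMP via a modified cyclic nucleotide-gated channel and membrane potential dye (535/590 nm) in HEK293 cells expressing PDE4 endogenously. Compounds tested up to 22.9 uM final; 100 uM RO 20-1724 reference.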

Values joined by “and” are separate entries in the source; they are usually repeats but may differ in a detail not shown here. Identical values can stand only once. Values without a mark were called inactive. Inconclusive results are not listed. Active and inactive are the calls of the source. Unless noted, the call rests on the fitted dose curve; in most records, active means well fitted curve in either direction with a large enough effect (not every such curve was filed as active); inconclusive means small, poorly fitted or top-dose-only effect, or another doubt; inactive means flat fitted curve, though single readings scatter.

Chain of 3',5'-cyclic-AMP phosphodiesterase 4B (Homo sapiens) (Q07343 whole entry, looked up): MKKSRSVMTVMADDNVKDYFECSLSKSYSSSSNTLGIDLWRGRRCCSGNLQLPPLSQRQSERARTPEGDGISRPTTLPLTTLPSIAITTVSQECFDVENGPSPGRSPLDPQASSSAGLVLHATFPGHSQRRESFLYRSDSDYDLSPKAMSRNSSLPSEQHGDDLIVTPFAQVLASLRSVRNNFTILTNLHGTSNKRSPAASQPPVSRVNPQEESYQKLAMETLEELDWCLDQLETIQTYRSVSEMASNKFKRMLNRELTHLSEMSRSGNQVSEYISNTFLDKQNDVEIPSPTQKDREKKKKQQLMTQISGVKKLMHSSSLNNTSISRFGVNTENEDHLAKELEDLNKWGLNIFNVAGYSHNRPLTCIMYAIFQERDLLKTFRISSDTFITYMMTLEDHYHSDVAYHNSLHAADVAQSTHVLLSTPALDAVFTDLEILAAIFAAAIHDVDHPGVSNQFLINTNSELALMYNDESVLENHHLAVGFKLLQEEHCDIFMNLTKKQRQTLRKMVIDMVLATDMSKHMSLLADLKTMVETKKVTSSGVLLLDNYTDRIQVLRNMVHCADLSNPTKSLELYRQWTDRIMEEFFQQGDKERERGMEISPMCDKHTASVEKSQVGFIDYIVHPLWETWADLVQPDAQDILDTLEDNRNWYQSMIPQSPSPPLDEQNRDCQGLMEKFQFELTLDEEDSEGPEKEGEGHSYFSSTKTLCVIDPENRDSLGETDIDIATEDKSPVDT
Chain of Cytochrome P450 1A2 (Homo sapiens) (P05177 whole entry, looked up): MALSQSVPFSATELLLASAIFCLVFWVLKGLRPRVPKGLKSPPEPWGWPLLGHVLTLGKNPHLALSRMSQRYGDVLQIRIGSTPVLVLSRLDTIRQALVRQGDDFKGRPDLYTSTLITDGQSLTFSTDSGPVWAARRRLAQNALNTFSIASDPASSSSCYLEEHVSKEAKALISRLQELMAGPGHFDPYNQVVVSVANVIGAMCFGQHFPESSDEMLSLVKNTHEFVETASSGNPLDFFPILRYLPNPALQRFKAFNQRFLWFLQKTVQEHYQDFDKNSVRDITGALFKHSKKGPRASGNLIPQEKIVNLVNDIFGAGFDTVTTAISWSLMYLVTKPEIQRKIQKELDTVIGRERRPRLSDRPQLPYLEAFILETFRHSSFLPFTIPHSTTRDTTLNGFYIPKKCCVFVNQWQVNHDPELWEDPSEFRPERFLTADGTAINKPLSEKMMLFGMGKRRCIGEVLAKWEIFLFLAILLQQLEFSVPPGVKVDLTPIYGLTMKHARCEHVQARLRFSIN
Chain of Lysosomal acid glucosylceramidase (Homo sapiens) (P04062 whole entry, looked up): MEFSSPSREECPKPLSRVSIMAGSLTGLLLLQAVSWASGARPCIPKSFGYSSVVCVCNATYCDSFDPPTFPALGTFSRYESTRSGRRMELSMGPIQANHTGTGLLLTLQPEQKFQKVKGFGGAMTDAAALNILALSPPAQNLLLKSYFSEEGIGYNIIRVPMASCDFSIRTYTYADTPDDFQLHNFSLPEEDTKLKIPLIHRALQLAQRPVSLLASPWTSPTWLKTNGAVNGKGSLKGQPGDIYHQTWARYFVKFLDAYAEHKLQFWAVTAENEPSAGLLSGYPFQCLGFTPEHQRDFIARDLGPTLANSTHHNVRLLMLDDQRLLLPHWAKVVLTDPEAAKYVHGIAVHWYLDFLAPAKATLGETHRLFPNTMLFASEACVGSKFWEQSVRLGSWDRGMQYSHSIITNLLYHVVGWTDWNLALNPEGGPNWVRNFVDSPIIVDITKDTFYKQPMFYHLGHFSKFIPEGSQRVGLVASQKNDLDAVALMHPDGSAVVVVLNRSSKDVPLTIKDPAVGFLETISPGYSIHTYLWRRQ
Chain of Glucocorticoid receptor (Homo sapiens) (P04150 whole entry, looked up, the tested form may be a part): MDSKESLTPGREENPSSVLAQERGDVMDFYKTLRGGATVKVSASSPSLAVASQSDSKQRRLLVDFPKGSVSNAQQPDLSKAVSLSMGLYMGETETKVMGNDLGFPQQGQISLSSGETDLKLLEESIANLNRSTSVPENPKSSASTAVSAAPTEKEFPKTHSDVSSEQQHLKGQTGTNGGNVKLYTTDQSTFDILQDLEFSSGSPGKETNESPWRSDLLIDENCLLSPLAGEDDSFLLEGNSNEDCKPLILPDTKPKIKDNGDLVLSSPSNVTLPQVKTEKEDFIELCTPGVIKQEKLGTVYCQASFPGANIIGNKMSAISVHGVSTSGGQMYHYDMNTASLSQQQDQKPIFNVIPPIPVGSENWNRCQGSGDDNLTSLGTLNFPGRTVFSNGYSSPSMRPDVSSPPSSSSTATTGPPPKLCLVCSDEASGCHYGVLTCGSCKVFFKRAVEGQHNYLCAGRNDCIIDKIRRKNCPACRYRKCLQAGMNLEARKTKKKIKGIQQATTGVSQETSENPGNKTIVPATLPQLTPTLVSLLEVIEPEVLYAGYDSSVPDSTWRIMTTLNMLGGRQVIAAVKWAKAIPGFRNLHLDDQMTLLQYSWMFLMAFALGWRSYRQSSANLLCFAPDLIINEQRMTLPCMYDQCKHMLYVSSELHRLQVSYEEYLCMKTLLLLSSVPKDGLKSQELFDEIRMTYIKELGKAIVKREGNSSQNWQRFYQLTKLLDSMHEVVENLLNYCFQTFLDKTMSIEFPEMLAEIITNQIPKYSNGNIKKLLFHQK

`Nc1ncnc2c1ncn2[C@H]1O[C@@H](CO)[C@@H](O)[C@H]1N`: the Potency was greater than 11.4 µM in [1], greater than 46 µM in [6] and greater than 9.22 µM in [7]. Moreover, the activity change, negative = inhibition in assay [2] was -9.35%; in assay [4], -3.9%. For the same compound, the Potency result in assay [3], in [8] and in assay [9] was “inactive” each time. Moreover, the activity, negative = inhibition in [5] was 5.68%.

`COC(=O)CCCC(=O)O`: the results for the Potency in [1], in assay [6] and in assay [7] were greater than 11.4 µM, greater than 46 µM and greater than 9.22 µM, respectively. Moreover, the activity change, negative = inhibition was 1.55% in [2], -7.3% [at 2.29 µM] in [3] and -3.39% in [4]. In addition, the activity, negative = inhibition in assay [5] was -4.13%. For the same compound, the Potency result in assay [8] and in assay [9] was “inactive” in each case.

Turning to `O=C(O)[C@@H]1[C@@H](C(=O)NCc2cccnc2)[C@@H]2C=C[C@@H]1O2`, the Potency in [1] was greater than 11.4 µM; in assay [6], greater than 46 µM; in assay [7], greater than 9.22 µM. Also, the activity change, negative = inhibition in assay [2] was 8.06%; in assay [3] it was -0.4% [at 2.29 µM]; in assay [4], 2.31%. In [5], the activity, negative = inhibition is 0.333%. For the same compound, the Potency entry in [8] and in [9] was “inactive” in each case.

For `O=[N+]([O-])c1ccc2c(c1)Cc1cc(N=Cc3ccc4c(c3)OCO4)ccc1-2`, the Potency in assay [1] was greater than 11.4 µM; in [3], 0.794 µM (active); in assay [6], greater than 46 µM; in [7] it was greater than 9.22 µM. In addition, the activity change, negative = inhibition in [2] is -3.82%; in [4], -8.54%. The activity, negative = inhibition in [5] is -4.51%. Besides, the Potency entry in assay [8] and in [9] was “inactive” throughout.

As for `c1cc2c(cc1C(N1CCNCC1)N1CCNCC1)OCO2`, the figures for the Potency in assay [1], in assay [6] and in [7] were greater than 11.4 µM, greater than 46 µM and greater than 9.22 µM, respectively. Further, the activity change, negative = inhibition in assay [2] was 1.84%; in assay [3], -3% [at 2.29 µM]; in assay [4], 8.42%. Also, the activity, negative = inhibition in assay [5] is -2.48%. The Potency entry in assay [8] and in [9] was “inactive” throughout.

For `C=CCSc1nc2ccccc2c(=O)n1Cc1ccco1`, the Potency in [1] was greater than 11.4 µM; in [3] it was 0.0251 µM (active); in [6] it was greater than 46 µM; in assay [7] it was greater than 9.22 µM. The activity change, negative = inhibition in assay [2] was -0.523%; in assay [4], 2.6%. For the same compound, the activity, negative = inhibition in assay [5] is -8.01%. Further, the Potency entry in assay [8] and in [9] was “inactive” each time.

On to `Nc1nc(-c2cccnc2)cc(-c2cc(-c3cccnc3)nc(N)n2)n1`, for which the Potency in assay [1] is greater than 11.4 µM; in [6], greater than 46 µM; in assay [7] it was greater than 9.22 µM. Besides, the results for the activity change, negative = inhibition in assay [2], in [3] and in [4] were 16.4%, -15.9% [at 2.29 µM] and 12.8%, respectively. Further, the activity, negative = inhibition in assay [5] was 1.62%. The Potency result in [8] and in [9] was “inactive” throughout.

For `O=C(O)C1=C/C(=C(/c2ccccc2)c2cc(C(=O)O)c(O)c3ccccc23)c2ccccc2C1=O`, the figures for the Potency in assay [1], in [6] and in [7] were greater than 11.4 µM, greater than 46 µM and greater than 9.22 µM, respectively. Also, the activity change, negative = inhibition in assay [2] is 1.91% and 8.74%; in [4] it was 12% and -21.2%. Moreover, the Potency entry in [3], in assay [8] and in assay [9] was “inactive” each time. The activity, negative = inhibition in [5] is 2.38% and 8.71%.

Take `Nc1nc(SCC(=O)O)[nH]c(=O)c1N`: the Potency was greater than 11.4 µM in assay [1], greater than 46 µM in assay [6] and greater than 9.22 µM in assay [7]. Besides, the activity change, negative = inhibition is 4.37% in assay [2] and 10.6% in [4]. Moreover, the Potency entry in assay [3], in assay [8] and in assay [9] was “inactive” in each case. The activity, negative = inhibition in assay [5] is 4.74%.

In the case of `Nc1ncnc2c1ncn2CCCCC(=O)O`, the Potency was greater than 11.4 µM in [1], greater than 46 µM in assay [6] and greater than 9.22 µM in assay [7]. For the same compound, the activity change, negative = inhibition in [2] was 10.7%; in assay [4], 13.9%. Further, the Potency result in assay [3], in assay [8] and in [9] was “inactive” in each case. The activity, negative = inhibition in [5] is -0.241%.

Regarding `O=C1CC[C@H](NC(=O)c2ccccc2)C(=O)N1`, the Potency in assay [1] is greater than 11.4 µM; in assay [6], greater than 46 µM; in assay [7], greater than 9.22 µM. Moreover, the activity change, negative = inhibition was 5.12% in [2] and 4.46% in [4]. Moreover, the Potency entry in assay [3], in assay [8] and in [9] was “inactive” in each case. Besides, the activity, negative = inhibition in [5] is 2.96%.

For the compound `NC(=S)SCCC(=O)O`, the Potency is greater than 11.4 µM in assay [1], 1.58 µM (active) in assay [3], greater than 46 µM in [6] and greater than 9.22 µM in assay [7]. The activity change, negative = inhibition in assay [2] was 11.1%; in assay [4], 14.5%. Also, in assay [5], the activity, negative = inhibition is 14.5%. The Potency result in assay [8] and in [9] was “inactive” in each case.

For the compound `O=C(O)CNc1ccc(C(=O)O)cc1`, the figures for the Potency in assay [1], in assay [6] and in assay [7] were greater than 11.4 µM, greater than 46 µM and greater than 9.22 µM, respectively. Further, the activity change, negative = inhibition in [2] is -2.61%; in assay [4], 12.8%. The Potency result in assay [3], in assay [8] and in assay [9] was “inactive” in each case. Moreover, the activity, negative = inhibition in assay [5] was 6.8%.

Take `CCc1ncc(CO)n1Cc1cccc2ccccc12`: the Potency in assay [1] was greater than 11.4 µM; in assay [6], greater than 46 µM; in assay [7] it was greater than 9.22 µM. Moreover, the activity change, negative = inhibition in assay [2] is 11.3%; in [4] it was 6.66%. Besides, the Potency entry in assay [3], in [8] and in [9] was “inactive” in each case. Also, the activity, negative = inhibition in assay [5] is 10.1%.

Take `O=C(O)CCSc1ncnc2nc[nH]c12`: the figures for the Potency in [1], in assay [6] and in assay [7] were greater than 11.4 µM, greater than 46 µM and greater than 9.22 µM, respectively. The results for the activity change, negative = inhibition in assay [2] and in [4] were 15.6% and 1.77%, respectively. Further, the Potency entry in assay [3], in assay [8] and in assay [9] was “inactive” throughout. Further, the activity, negative = inhibition in assay [5] was 0.335%.
